Measured values reported in PubChem BioAssay (EPA / NIEHS).
Active and inactive are the calls of the source. How the source made its calls: active means hit-call score of the fitted dose curve at least 0.9, where 1 is the maximum; inactive means score below 0.9.

read-out: Monokine induced gamma interferon (MIG), CXCL9 (gene 4283); test: BSK_BE3C_MIG: BioMAP Diversity Plus: BE3C Assay for Monokine induced gamma interferon (MIG) Biomarker Activity (AID 2283035); settings: primary human bronchial epithelial cells; actives raise or lower the signal
Description: BSK_BE3C is a cell-based, multiplexed-readout assay that uses bronchial epithelial cell, a human lung primary cell, with measurements taken at 24 hours after chemical dosing in a 96-well plate.BSK_BE3C_MIG is an assay component measured in the BSK_BE3C assay. It measures MIG antibody related to regulation of gene expression using ELISA technology.Data from the assay component BSK_BE3C_MIG was analyzed into 1 assay endpoint. This assay endpoint, BSK_BE3C_MIG, was analyzed with bidirectional fitting relative to DMSO as the negative control and baseline of activity. Using a type of binding reporter, gain or loss-of-signal activity can be used to understand changes in the signaling as they relate to the gene CXCL9. Furthermore, this assay endpoint can be referred to as a primary readout, because this assay has produced multiple assay endpoints where this one serves a signaling function. To generalize the intended target to other relatable targets, this assay endpoint is annotated to the cytokine intended target family, where the subfamily is chemotactic factor.
The levels of cell surface (or secreted, indicated by the prefix "s") biomarker endpoints were measured by ELISA. Overt cytotoxicity to cells in confluent adherent cultures (all systems other than the BT system) was assessed by measuring total protein levels using sulforhodamine B (SRB) staining in parallel cultures at the time of biomarker measurements, indicated as SRB endpoints. For proliferation assays for adherent cell types, individual cell types are cultured at sub-confluence and relative cell numbers quantified by SRB staining at time points optimized for each system (48 h: 3C and CASM3C systems; 72 h: BT and HDF3CGF systems; 96 h: SAg system). SRB was performed by staining cells with 0.1% SRB after fixation with 10% TCA and reading wells at 560 nm.Viability and proliferation of PBMC (T cells) was quantified by Alamar Blue reduction for the SAg and BT systems. For PBMC viability (referred to as PBMC Cytotoxicity within the assay endpoint names), cells were plated (75,000/well in a 96-well plate) and then chemical samples added for 1 h before addition of activators, SEB and TSST-1 (20 ng/mL final concentration each). Cells were incubated for 90 h. Then, Alamar Blue (20 uL/well) (Invitrogen, Cat DAL1100) was added for 6 h, and the plates were read with a fluorescence microplate reader at 546/580 nm (excitation/emission). For PBMC proliferation, cells were plated and activated as above but incubated for only 16 h prior to addition of Alamar Blue. Plates were read after 6 h.

Compound	AC50	outcome
C=CC(=O)OCC(CC)(COC(=O)C=C)COC(=O)C=C	9.44 µM (active)	
O=P(OCC(Br)CBr)(OCC(Br)CBr)OCC(Br)CBr (stereo not given)		inactive
O=c1ssc(Cl)c1Cl	12.6 µM (active)	
CCCCN(CCCC)SN(C)C(=O)Oc1cccc2c1OC(C)(C)C2		inactive
c1ccc(OP(Oc2ccccc2)Oc2ccccc2)cc1		inactive
CCOP(=S)(OCC)SCSCC		inactive
c1nc[nH]n1		inactive
O=C(O)C(Cl)Cl		inactive
O=C(O)C(F)(F)C(F)(F)C(=O)O		inactive
CCCCN(CCCC)N=O		inactive
Nc1cc2c3c(c1)C(c1ccccc1)=N[C@@H](NC(=O)c1cccnc1)C(=O)N3CC2		inactive
ClC(Cl)(Cl)c1ccccc1		inactive
CCOP(=S)(NC(C)C)Oc1ccccc1C(=O)OC(C)C (stereo not given)		inactive
N#Cc1c(-c2ccc(Cl)cc2)[nH]c(C(F)(F)F)c1Br	25.4 µM (active)	
Cc1ccc2c(c1N)C(=O)c1ccccc1C2=O		inactive
CC(O)C(F)(F)C(F)(F)F (stereo not given)		inactive
FC(F)(F)C(F)(C(F)(F)F)C(F)(F)C(F)(F)CC1CO1 (stereo not given)		inactive
CC(C)(C)c1ccccc1OP(=O)(Oc1ccccc1)Oc1ccccc1		inactive
CCCN(CCC)c1c([N+](=O)[O-])cc(C(C)C)cc1[N+](=O)[O-]		inactive
CCCCC(CC)COP(=O)(Oc1ccccc1)Oc1ccccc1 (stereo not given)		inactive

Compound	AC50	outcome
O=C(O)C(F)(F)OC(F)(F)C(F)(F)OC(F)(F)F		inactive
O=S(=O)(F)C(F)(F)C(F)(F)C(F)(F)C(F)(F)C(F)(F)C(F)(F)C(F)(F)C(F)(F)F		inactive
CC(C)Nc1ccc(Nc2ccccc2)cc1	20 µM (active)	
CCNc1nc(Cl)nc(NC(C)(C)C)n1		inactive
c1ccc2c(c1)sc1ccccc12		inactive
CCOP(=S)(OCC)SCn1nnc2ccccc2c1=O		inactive
COCCOCCO		inactive
Nc1ccc([N+](=O)[O-])cc1Cl		inactive
Nc1ccc(Cl)cc1		inactive
ClC(Cl)=C(c1ccc(Cl)cc1)c1ccccc1Cl	26.4 µM (active)	
OCC(F)(F)OC(F)(F)C(F)(F)OC(F)(F)C(F)(F)OC(F)(F)F		inactive
CCCCOCCOP(=O)(OCCOCCCC)OCCOCCCC		inactive
O=[N+]([O-])c1ccc(Cl)c(Cl)c1		inactive
Cc1ccc(O)cc1C		inactive
CCOS(=O)(=O)OCC		inactive
CC(C)(C)c1ccc(O)cc1		inactive
CCOP(=S)(Oc1ccc([N+](=O)[O-])cc1)c1ccccc1 (stereo not given)		inactive
CC(Cl)(Cl)C(=O)O		inactive
NC(=O)C(F)(F)C(F)(F)F		inactive
N#Cc1cc([N+](=O)[O-])ccc1N		inactive
